# Laboratory results reported in the supplement of paper PMC12636033.
# ± gives the standard deviation of the averaged measurements. Over roughly 33,000 sequences, “E-score (rank enrichment, -0.5 to 0.5)” has its median near -0.0075; the highest 2% begin near 0.23. The full list was thinned out, with the highest values kept by preference.
# Tested on: WT Max(13-93) synthetic (M65Nle)
# Assay: PBM 8-mer E-score (E-score (rank enrichment, -0.5 to 0.5)); higher = stronger preferential binding
# Experimental: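 Protein binding microarray (universal PBM chip covering all 10-mers in fixed probe flanks) with chemically synthesized human Max(13-93) bHLH-LZ analogs (not full-length Max) bearing noncanonical residues (hArg, Tha, Aib, Nle at 65) and aromatic Cys staples. Read-out per 8-mer (and its reverse complement): E-score (rank-based enrichment, -0.5 to 0.5) and Z-score of median probe intensity.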
row,Sequence,PBM 8-mer E-score
1,CCATGATC,-0.0246 ± 0.092
2,ATAACAAT,0.168 ± 0.0023
3,CGTGGTAA,0.246 ± 0.1
4,ACTCTGAA,-0.0606 ± 0.013
5,GCACGACA,-0.0608 ± 0.098
6,AAGTCCGG,-0.0703 ± 0.083
7,AGTGGTGC,-0.0756 ± 0.066
8,CACGCGTA,0.165 ± 0.036
9,GACGAGTA,0.0201 ± 0.095
10,ATAAAGCG,0.106 ± 0.045
11,CAAAAAAA,0.248 ± 0.0035
12,CCATTACA,0.165 ± 0.0069
13,ACTTAATA,0.21 ± 0.015
14,GGACCTCC,-0.149 ± 0.028
15,ATGCAACG,0.0584 ± 0.039
16,CAGTACAC,0.0197 ± 0.13
17,CAACTGCA,-9e-05 ± 0.065
18,AAATGTAC,0.268 ± 0.026
19,CCGTGACG,-0.0153 ± 0.0018
20,AGTATAAA,0.109 ± 0.12
21,GCATGGTA,0.185 ± 0.032
22,CATCATTA,0.238 ± 0.034
23,ACATGATG,0.0731 ± 0.012
24,AAACACAG,0.153 ± 0.053
25,ACAATTCA,0.0972 ± 0.033

row,Sequence,PBM 8-mer E-score
1,ACATGCTA,0.174 ± 0.035
2,GGTTATTA,0.126 ± 0.0068
3,AAACGTGT,0.166 ± 0.05
4,ATTAATTG,0.128 ± 0.089
5,ACAAATGG,0.196 ± 0.099
6,GGCTAGAC,-0.217 ± 0.07
7,AAGCGTTG,-0.0943 ± 0.073
8,ACGTTATG,0.24 ± 0.0059
9,ACTAAGAC,-0.0588 ± 0.021
10,CATAACAC,0.236 ± 0.016
11,CATGTGGA,0.324 ± 0.032
12,AAGCACGT,0.367 ± 0.028
13,CTCCTGTC,-0.0511 ± 0.018
14,ACTAACCT,0.0869 ± 0.06
15,TATAACAA,0.24 ± 0.026
16,GTGTCTGA,0.00783 ± 0.11
17,GGTAAACA,0.0182 ± 0.025
18,ATCACTGA,-0.0485 ± 0.06
19,CCAGAATA,-0.0319 ± 0.024
20,TTCATAAA,0.0506 ± 0.062
21,ATAACCGA,-0.0219 ± 0.011
22,AATTAAGA,0.241 ± 0.057
23,ATCCCTAC,0.0174 ± 0.027
24,ACATGTGC,0.359 ± 0.0051
25,GCGGCAAC,-0.106 ± 0.026

row,Sequence,PBM 8-mer E-score
1,CTCCCATA,-0.0036 ± 0.067
2,CACACGAG,0.105 ± 0.0042
3,GCTCCTCC,-0.127 ± 0.14
4,CCCGCGCC,-0.134 ± 0.14
5,AATTAATC,0.0672 ± 0.11
6,CTGTGCCC,-0.035 ± 0.08
7,ATATATAA,0.246 ± 0.086
8,ACTGCATA,0.0165 ± 0.043
9,TACGATAA,0.194 ± 0.094
10,ATTATCCC,0.073 ± 0.014
11,ACGAGGCC,-0.0195 ± 0.14
12,CTGTTTAC,0.0925 ± 0.099
13,CCCGGAAG,-0.252 ± 0.034
14,GCATGTAA,0.239 ± 0.0044
15,ACGGGATG,-0.083 ± 0.16
16,ACGCGCCA,0.0474 ± 0.11
17,AAATGTTA,0.127 ± 0.032
18,TTATAAAA,0.215 ± 0.03
19,ATGCATTA,0.265 ± 0.055
20,CCATTGGG,-0.154 ± 0.1
21,GGTATCTA,0.0126 ± 0.011
22,ATGTTTAG,0.278 ± 0.063
23,CCTAAGCC,-0.125 ± 0.096
24,AACAATAG,-0.112 ± 0.17
25,GAAGTTCC,-0.122 ± 0.051

row,Sequence,PBM 8-mer E-score
1,AGTGGAAA,0.164 ± 0.094
2,GTGTATTA,0.247 ± 0.035
3,AAACGTTC,0.138 ± 0.043
4,AAATATAT,0.248 ± 0.032
5,CAATGACA,0.184 ± 0.075
6,ATCGTCTG,-0.0768 ± 0.04
7,AGTTTCCC,-0.0461 ± 0.026
8,TCACGTGA,0.444 ± 0.018
9,AGGTGCAT,0.139 ± 0.0098
10,AAAACCTT,0.0888 ± 0.07
11,ATAAAAAT,0.209 ± 0.032
12,ACAACCCC,0.257 ± 0.052
13,AACGTGTC,0.189 ± 0.014
14,AATACCAA,0.0858 ± 0.08
15,ACTTGGCA,0.0244 ± 0.14
16,AGTCAGTA,0.0494 ± 0.052
17,GGCGACTA,-0.0354 ± 0.12
18,AACTATAA,0.269 ± 0.028
19,CGTAACAA,0.136 ± 0.087
20,CGTATCTA,-0.0295 ± 0.068
21,TAATCACA,0.201 ± 0.049
22,ATACAAAA,0.265 ± 0.02
23,GATAATGA,0.125 ± 0.072
24,TATATACA,0.0403 ± 0.021
25,CATCGGAA,-0.106 ± 0.077

row,Sequence,PBM 8-mer E-score
1,AGGTGGTG,0.109 ± 0.09
2,AGGACAAT,0.183 ± 0.045
3,CGCTGTCA,-0.225 ± 0.066
4,CATGTTTA,0.302 ± 0.07
5,ACCACCTC,0.0118 ± 0.00067
6,AAGTTGGC,-0.119 ± 0.0037
7,AACCAGCA,-0.0798 ± 0.12
8,CCCGTGCG,0.00827 ± 0.054
9,ACAGCAGT,-0.155 ± 0.016
10,AGCGTGCG,0.0436 ± 0.017
11,ATTTGTTC,0.241 ± 0.11
12,CATGTGAA,0.249 ± 0.059
13,ACCCAATG,-0.141 ± 0.067
14,CCGTGGAC,-0.137 ± 0.023
15,CCTAATTA,0.138 ± 0.094
16,TACATAAA,0.234 ± 0.02
17,CATGCTCG,0.188 ± 0.038
18,CAATGCGC,0.0235 ± 0.012
19,CTATGACA,0.0275 ± 0.077
20,GAAACATA,0.27 ± 0.089
21,ACATGTCG,0.14 ± 0.052
22,ATAACCCG,-0.0972 ± 0.023
23,ATCATTAG,0.209 ± 0.02
24,CACGCGTC,0.266 ± 0.016
25,ACGTGCGC,0.279 ± 0.03

row,Sequence,PBM 8-mer E-score
1,ACAAACAC,0.268 ± 0.053
2,CGTTGCCA,0.0775 ± 0.02
3,AGATAATC,-0.146 ± 0.023
4,CTGCCGGA,-0.102 ± 0.082
5,AATGTGCC,-0.0182 ± 0.064
6,ACATACGC,0.0685 ± 0.056
7,CAATGATC,-0.0206 ± 0.062
8,GTATGAGA,0.109 ± 0.033
9,TGTATACA,0.307 ± 0.074
10,CCCGTGTC,0.0152 ± 0.049
11,ATGTGCAC,0.29 ± 0.059
12,GGATGTTA,0.0759 ± 0.064
13,AATTTATG,0.237 ± 0.005
14,GTGTGAAA,0.1684 ± 0.00099
15,AAATTATG,0.127 ± 0.011
16,AAATGGTG,-0.0479 ± 0.077
17,GAGCCGGC,-0.26 ± 0.041
18,CACGAGGC,0.252 ± 0.079
19,CTAGGTAA,-0.0715 ± 0.093
20,CTTTTTGC,0.046 ± 0.063
21,ATAGAGTC,-0.13 ± 0.093
22,TGAAGTAA,0.119 ± 0.0048
23,CCAATGGC,-0.126 ± 0.23
24,CCACTTAG,0.00666 ± 0.08
25,ACGTTTTC,0.116 ± 0.034

row,Sequence,PBM 8-mer E-score
1,CCGTTTAC,0.0331 ± 0.077
2,AACGACGA,-0.113 ± 0.23
3,AACCCGCC,-0.0368 ± 0.068
4,GAGCGCTA,-0.0703 ± 0.047
5,TCAGTACA,-0.0447 ± 0.075
6,GATAACTA,0.235 ± 0.061
7,AAGACACC,-0.137 ± 0.085
8,ACGCGTGC,0.244 ± 0.02
9,TACACAAA,0.0928 ± 0.018
10,AATAGGCA,0.118 ± 0.0074
11,ACATGGTA,0.277 ± 0.008
12,ATCTAAGG,0.00267 ± 0.011
13,GTTCATTA,0.113 ± 0.06
14,AGGGGGGG,-0.162 ± 0.1
15,AAGAAGGG,0.213 ± 0.0093
16,AATGATCC,-0.122 ± 0.097
17,GCCGAAAA,0.0297 ± 0.015
18,CTATTCAC,-0.0152 ± 0.017
19,AGATGCGG,-0.0543 ± 0.14
20,TAATGGTA,0.0384 ± 0.1
21,TAGTCAAA,0.14 ± 0.09
22,CGTGTATC,0.149 ± 0.028
23,GCAATGGC,0.0112 ± 0.019
